{"source": "PubChem BioAssay AID1159580", "about": "(chemical genetic matrix, 2015)", "test": "chemical genetic growth profiling, strain panel (AID 1159580);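 further: tested at 20 µM; growth read once vehicle control cultures reached saturation at 30 °C; 1 = growth at the plate median or of vehicle wells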", "settings": "S. cerevisiae deletion strains, growth OD", "note": "Several values for one entry are separate records, joined by “and”; a condition that tells them apart may be missing. Identical values can stand only once. Screen size: about 5,500 compounds; about 2,000 (36%) were called active. Not shown: some 18% with an inconclusive outcome. The list shows a part of the results. A number with no mark means an inactive call. No stated cut-off is given here; in the data, active means normalized growth mostly below about 0.91 (no sharp cut-off); inconclusive means no clear call, values can overlap the other calls; inactive means mostly above about 0.92.", "data": [{"smiles": "O=C(O)CCCCC1CCSS1", "note": "(configuration not stated)", "values": [{"measurement": "normalized growth", "setting": "locus YAL013W, strain DEP1, stronger effect = lower value", "result": 0.97}, {"measurement": "normalized growth", "setting": "locus YAL021C, strain ccr4, stronger effect = lower value", "result": 1}, {"measurement": "normalized growth", "setting": "locus YAL026C, strain drs2, stronger effect = lower value", "result": 0.94}, {"measurement": "normalized growth", "setting": "locus YAL030W, strain snc1, stronger effect = lower value", "result": 0.974}, {"measurement": "normalized growth", "setting": "locus YBL061C, strain skt5, stronger effect = lower value", "result": 0.979}, {"measurement": "normalized growth", "setting": "locus YBR009C, strain hhf1, stronger effect = lower value", "result": 0.933}, {"measurement": "normalized growth", "setting": "locus YBR021W, strain FUR4, stronger effect = lower value", "result": 0.987}, {"measurement": "normalized growth", "setting": "locus YBR023C, strain chs3, stronger effect = lower value", "result": 0.977}, {"measurement": "normalized growth", "setting": "locus YBR171W, strain sec66, stronger effect = lower value", "result": 0.934}, {"measurement": "normalized growth", "setting": "locus YBR229C, strain ROT2, stronger effect = lower value", "result": 0.953}, {"measurement": "normalized growth", "setting": "locus YBR231C, strain swc5, stronger effect = lower value", "result": 0.979}, {"measurement": "normalized growth", "setting": "locus YBR279W, strain paf1, stronger effect = lower value", "result": 0.978}, {"measurement": "normalized growth", "setting": "locus YCL011C, strain gbp2, stronger effect = lower value", "result": 0.959}, {"measurement": "normalized growth", "setting": "locus YCL016C, strain dcc1, stronger effect = lower value", "result": 0.983}, {"measurement": "normalized growth", "setting": "locus YCL029C, strain bik1, stronger effect = lower value", "result": 0.993}, {"measurement": "normalized growth", "setting": "locus YCL061C, strain MRC1, stronger effect = lower value", "result": 0.956}, {"measurement": "normalized growth", "setting": "locus YCL069W, strain vba3, stronger effect = lower value", "result": 0.973}, {"measurement": "normalized growth", "setting": "locus YCR088W, strain abp1, stronger effect = lower value", "result": 0.978}, {"measurement": "normalized growth", "setting": "locus YDL005C, strain med2, stronger effect = lower value", "result": 1.02}, {"measurement": "normalized growth", "setting": "locus YDL035C, strain GPR1, stronger effect = lower value", "result": 0.98}, {"measurement": "normalized growth", "setting": "locus YDL040C, strain nat1, stronger effect = lower value", "result": 0.976}, {"measurement": "normalized growth", "setting": "locus YDL074C, strain BRE1, stronger effect = lower value", "result": 0.99}, {"measurement": "normalized growth", "setting": "locus YDL101C, strain DUN1, stronger effect = lower value", "result": 0.978}, {"measurement": "normalized growth", "setting": "locus YDL134C, strain PPH21, stronger effect = lower value", "result": 0.974}, {"measurement": "normalized growth", "setting": "locus YDL185W, strain tfp1, stronger effect = lower value", "result": 0.942}, {"measurement": "normalized growth", "setting": "locus YDL192W, strain arf1, stronger effect = lower value", "result": 0.979}, {"measurement": "normalized growth", "setting": "locus YDR001C, strain nth1, stronger effect = lower value", "result": 0.971}, {"measurement": "normalized growth", "setting": "locus YDR069C, strain doa4, stronger effect = lower value", "result": 0.982}, {"measurement": "normalized growth", "setting": "locus YDR101C, strain arx1, stronger effect = lower value", "result": 0.996}, {"measurement": "normalized growth", "setting": "locus YDR137W, strain rgp1, stronger effect = lower value", "result": 0.883}, {"measurement": "normalized growth", "setting": "locus YDR150W, strain NUM1, stronger effect = lower value", "result": 0.958}, {"measurement": "normalized growth", "setting": "locus YDR159W, strain sac3, stronger effect = lower value", "result": 0.984}, {"measurement": "normalized growth", "setting": "locus YDR162C, strain NBP2, stronger effect = lower value", "result": 0.938}, {"measurement": "normalized growth", "setting": "locus YDR195W, strain ref2", "result": 0.994}, {"measurement": "normalized growth", "setting": "locus YDR297W, strain sur2, stronger effect = lower value", "result": 0.975}, {"measurement": "normalized growth", "setting": "locus YDR318W, strain mcm21, stronger effect = lower value", "result": 0.992}, {"measurement": "normalized growth", "setting": "locus YDR334W, strain swr1, stronger effect = lower value", "result": 0.978}, {"measurement": "normalized growth", "setting": "locus YDR335W, strain msn5, stronger effect = lower value", "result": 0.97}, {"measurement": "normalized growth", "setting": "locus YDR388W, stronger effect = lower value", "result": 0.985}, {"measurement": "normalized growth", "setting": "locus YDR392W, strain spt3, stronger effect = lower value", "result": 0.888}, {"measurement": "normalized growth", "setting": "locus YDR502C, strain sam2, stronger effect = lower value", "result": 0.975}, {"measurement": "normalized growth", "setting": "locus YEL003W, strain gim4, stronger effect = lower value", "result": 0.961}, {"measurement": "normalized growth", "setting": "locus YEL037C, strain rad23, stronger effect = lower value", "result": 0.976}, {"measurement": "normalized growth", "setting": "locus YEL061C, strain CIN8 (second series), stronger effect = lower value", "result": 0.968}, {"measurement": "normalized growth", "setting": "locus YEL061C, strain CIN8, stronger effect = lower value", "result": 0.975}, {"measurement": "normalized growth", "setting": "locus YER015W, strain faa2, stronger effect = lower value", "result": 0.985}, {"measurement": "normalized growth", "setting": "locus YER016W, strain bim1, stronger effect = lower value", "result": 0.983}, {"measurement": "normalized growth", "setting": "locus YER110C, stronger effect = lower value", "result": 0.961}, {"measurement": "normalized growth", "setting": "locus YER111C, strain swi4, stronger effect = lower value", "result": 0.963}, {"measurement": "normalized growth", "setting": "locus YER155C, strain BEM2 (second series), stronger effect = lower value", "result": 0.922}, {"measurement": "normalized growth", "setting": "locus YER155C, strain BEM2, stronger effect = lower value", "result": 0.989}, {"measurement": "normalized growth", "setting": "locus YER167W, strain BCK2, stronger effect = lower value", "result": 0.981}, {"measurement": "normalized growth", "setting": "locus YFR010W, strain ubp6, stronger effect = lower value", "result": 0.962}, {"measurement": "normalized growth", "setting": "locus YGL078C, strain dbp3, stronger effect = lower value", "result": 0.981}, {"measurement": "normalized growth", "setting": "locus YGL086W, strain mad1, stronger effect = lower value", "result": 0.97}, {"measurement": "normalized growth", "setting": "locus YGL167C, strain pmr1, stronger effect = lower value", "result": 0.95}, {"measurement": "normalized growth", "setting": "locus YGL173C, strain kem1, stronger effect = lower value", "result": 0.973}, {"measurement": "normalized growth", "setting": "locus YGL227W, strain vid30, stronger effect = lower value", "result": 0.965}, {"measurement": "normalized growth", "setting": "locus YGL240W, strain doc1, stronger effect = lower value", "result": 0.956}, {"measurement": "normalized growth", "setting": "locus YGL248W, strain PDE1, stronger effect = lower value", "result": 0.981}, {"measurement": "normalized growth", "setting": "locus YGL253W, strain hxk2, stronger effect = lower value", "result": 0.992}, {"measurement": "normalized growth", "setting": "locus YGR078C, strain PAC10, stronger effect = lower value", "result": 0.999}, {"measurement": "normalized growth", "setting": "locus YGR135W, strain pre9, stronger effect = lower value", "result": 0.982}, {"measurement": "normalized growth", "setting": "locus YGR229C, strain SMI1, stronger effect = lower value", "result": 1.01}, {"measurement": "normalized growth", "setting": "locus YGR252W, strain gcn5, stronger effect = lower value", "result": 0.873}, {"measurement": "normalized growth", "setting": "locus YHR013C, strain ard1, stronger effect = lower value", "result": 0.935}, {"measurement": "normalized growth", "setting": "locus YHR027C, strain rpn1, stronger effect = lower value", "result": 0.987}, {"measurement": "normalized growth", "setting": "locus YHR030C, strain SLT2, stronger effect = lower value", "result": "0.98 and 0.943"}, {"measurement": "normalized growth", "setting": "locus YHR079C, strain IRE1 (second series), stronger effect = lower value", "result": 0.984}, {"measurement": "normalized growth", "setting": "locus YHR079C, strain IRE1, stronger effect = lower value", "result": "0.383 (active)"}, {"measurement": "normalized growth", "setting": "locus YHR094C, strain hxt1, stronger effect = lower value", "result": 0.981}, {"measurement": "normalized growth", "setting": "locus YHR129C, strain ARP1, stronger effect = lower value", "result": 0.997}, {"measurement": "normalized growth", "setting": "locus YHR142W, strain chs7, stronger effect = lower value", "result": 1.02}, {"measurement": "normalized growth", "setting": "locus YHR200W, strain rpn10, stronger effect = lower value", "result": 0.991}, {"measurement": "normalized growth", "setting": "locus YIL066C, strain RNR3, stronger effect = lower value", "result": 0.985}, {"measurement": "normalized growth", "setting": "locus YIL073C, strain SPO22, stronger effect = lower value", "result": 0.978}, {"measurement": "normalized growth", "setting": "locus YIL125W, strain kgd1, stronger effect = lower value", "result": 0.99}, {"measurement": "normalized growth", "setting": "locus YIR030C, strain dcg1, stronger effect = lower value", "result": 0.978}, {"measurement": "normalized growth", "setting": "locus YJL092W, strain hpr5, stronger effect = lower value", "result": 0.972}, {"measurement": "normalized growth", "setting": "locus YJL095W, strain BCK1 (second series), stronger effect = lower value", "result": 0.975}, {"measurement": "normalized growth", "setting": "locus YJL095W, strain BCK1, stronger effect = lower value", "result": "1.03 and 0.902"}, {"measurement": "normalized growth", "setting": "locus YJL115W, strain asf1, stronger effect = lower value", "result": 0.978}, {"measurement": "normalized growth", "setting": "locus YJL129C, strain trk1, stronger effect = lower value", "result": 0.91}, {"measurement": "normalized growth", "setting": "locus YJL134W, strain LCB3, stronger effect = lower value", "result": 0.977}, {"measurement": "normalized growth", "setting": "locus YJL154C, strain vps35, stronger effect = lower value", "result": 0.975}, {"measurement": "normalized growth", "setting": "locus YJL164C, strain tpk1, stronger effect = lower value", "result": 0.967}, {"measurement": "normalized growth", "setting": "locus YJL166W, strain qcr8, stronger effect = lower value", "result": 0.976}, {"measurement": "normalized growth", "setting": "locus YJL168C, strain set2, stronger effect = lower value", "result": 0.992}, {"measurement": "normalized growth", "setting": "locus YJL187C, strain SWE1 (second series), stronger effect = lower value", "result": 0.992}, {"measurement": "normalized growth", "setting": "locus YJL187C, strain SWE1, stronger effect = lower value", "result": 0.973}, {"measurement": "normalized growth", "setting": "locus YJR043C, strain POL32, stronger effect = lower value", "result": 1.01}, {"measurement": "normalized growth", "setting": "locus YJR066W, strain TOR1, stronger effect = lower value", "result": "0.812 (active)"}]}]}
